The panel holds about 83,000 compounds, 20% with a hit somewhere; the sample as a whole holds those more often.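 Percent growth is the endpoint: 0 to 100 indicates growth inhibition (40 means 60% inhibition), 0 means no net growth, and negative values indicate cell death.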 Values without a mark were called inactive. Calls of active or inactive are those of the source. How the source made its calls: active means growth percent below 10; inactive means the rest.
The molecules below were run on HCC-2998 colon (assay: NCI-60 one-dose screen, 48 h (100 = growth as untreated, 0 = no growth, -100 = all killed)). Conditions: 10 µM.

SMILES	growth
Cc1cc(C)nc(NS(=O)(=O)c2ccc(N/C(N)=N/c3nccc(-c4ccccc4)n3)cc2)n1	85.3%
N#Cc1c(NC(=O)c2ccc(C(O)(C(F)(F)F)C(F)(F)F)cc2)sc2c1CCC(=O)C2	-95.6% (active)
N#Cc1ccc(-c2nn(-c3ccc(C(=O)O)cc3)cc2CNc2cc(Cl)cc(C(F)(F)F)c2)cc1	-27.7% (active)

These molecules were tested on KM12 colon in the same assay as above. Conditions: 10 µM.

SMILES	growth
O=C(NO)c1ccc(-c2nc3ccc4[nH]ncc4c3c3c2CCCC3)cc1	-28.3% (active)
O=C(CNc1nc(-c2ccccc2)cs1)Nc1ccc(Cl)cc1	-83.8% (active)
COc1cc2c3c(n(CCCN4CCOCC4)c(=O)c2cc1OC)-c1nc2c(cc1C3=O)OCO2	32.1%
Cc1ccc(/C=C/C(=O)c2ccc(NC(=O)CSc3nnc(-c4c[nH]c5ccccc45)n3-c3ccccc3)cc2)c(C)c1	66.6%
O=C(CN1CCN(c2ncnc3c2cnn3-c2ccccc2)CC1)Nc1nncs1	4.55% (active)
CC(=O)Oc1ccccc1C(=O)Oc1ccc(C(=O)/C=C/c2ccncc2)cc1	22%
O=C(NC(=S)N1CCN(c2ncnc3c2cnn3-c2ccccc2)CC1)c1ccc(Cl)cc1	87.3%
C/C(=N\N=C\c1ccc(N(C)C)cc1)c1ccc2c(c1)Nc1ccccc1S2	60.9%
COC(=O)C[C@](O)(CCCC(C)(C)O)C(=O)O[C@H]1C(OC)=C[C@@]23CCC(=O)N2CCc2cc4c(cc2[C@@H]13)OCO4	98.3%
CN1CCN(Cc2ccc(NC(=O)c3cncc(C#Cc4cnc5ccc(N[C@H]6CCOC6)nn45)c3)cc2C(F)(F)F)CC1	-89.7% (active)
CCOc1ccc(/C=N/NC(=O)Cn2nc(Cc3ccc([N+](=O)[O-])cc3)c3onc(C)c3c2=O)cc1	51.3%
CN1CCN(c2ccc(C(=O)/C=C/c3ccc(OC(F)F)cc3)cc2)CC1	6.74% (active)
COc1ccc(C2N(c3ccc(Br)cc3)N=C(C(C)=O)N2[C@H]2[C@H](OC(C)=O)O[C@H](COC(C)=O)[C@@H](OC(C)=O)[C@@H]2OC(C)=O)cc1 (some centres undefined)	70.6%
CCOC(=O)C1=C(N)N(c2ccccc2)C2=C(C(=O)CC(C)(C)C2)C1c1ccc(Cl)cc1 (centres undefined)	17.9%
CCCn1c(=O)c2[nH]c(-c3ccc(OCc4nc5ccc(F)cc5[nH]4)cc3)nc2n(CCC)c1=O	55.7%
Cc1ccc(/C(CSc2nnc(-c3c[nH]c4ccccc34)n2-c2ccccc2)=N/O)cc1	50.2%

SMILES	growth
CN1CCN(c2ccc(C(=O)/C=C/c3cc(C(F)(F)F)ccc3Cl)cc2)CC1	-36.5% (active)
COc1ccc(C(=O)Nc2sc3c(c2C#N)CCC(=O)C3)cc1C(F)(F)F	10.4%
Cc1ccc(/C=C/C(=O)c2ccc(NC(=O)CSc3nnc(-c4c[nH]c5ccccc45)n3-c3ccccc3)cc2)cc1	78.7%
COc1ccc(Nc2nc(N)n(Cc3cccc(Br)c3)n2)cc1	1.74% (active)
O=C1CCC(N2Cc3cc(NC(=O)COc4ccccc4)ccc3C2=O)C(=O)N1 (centres undefined)	74.5%
O=C(/C=C/Nc1ccccc1)c1ccc2c(c1)Nc1ccccc1S2	87%
COc1cc2c(c(OC)c1OC)C(=O)CC(c1cccc(NC(=O)c3cccc(N)c3)c1)O2 (centres undefined)	72.2%
Cc1noc2c(Cc3ccc([N+](=O)[O-])cc3)nn(CC(=O)N/N=C/c3ccc(Br)cc3)c(=O)c12	84.2%
COc1ccc(-c2nc(Nc3ccccc3S(N)(=O)=O)c3ccccc3n2)cc1	6.25% (active)
COc1cc(/C=C/C(=O)c2ccc(NC(=O)CSc3nnc(-c4c[nH]c5ccccc45)n3-c3ccccc3)cc2)cc(OC)c1OC	48.8%
O=C(CSc1nnc(-c2ccc3nc(-c4ccc(Cl)cc4)[nH]c3c2)o1)Nc1ccc(Br)cc1	15.6%
Cc1ccn2c(C(=O)c3ccccc3)cc(-c3cc(-c4ccc(N(C)C)cc4)c(C#N)c(N)n3)c2c1	74%
O=C1c2ccccc2C(=O)c2c1c(C(=O)c1ccc(Cl)cc1)n1c2ccc2c3ccccc3ccc21	103%
Cn1c(O)c(N=Nc2nc(-c3cc4ccccc4oc3=O)cs2)c2cc(Br)ccc21	95.5%
Cn1cc(-c2cc(N)n3nc(-c4c[nH]c5ccc(Br)cc45)cc3n2)c2cccnc21	-78.3% (active)

From PubChem BioAssay (NCI)
